Screens: PubChem, several laboratories
p-CIP stab down: p/CIP-EGFP fusion destabilizers, primary screen, fluorescence, F442A cells; decrease of EGFP signal, % at 10 µM; actives 0.01% (n = 290,000); Q05BA5; 16 h;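 active = EGFP signal decrease of at least 30% at 10 µM or well 3 SD below plate mean, unless failing retest; inactive = the rest, including hits failing retest or dose response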
Platelet DG rel: inhibitors of platelet dense granule secretion, primary screen, cell-based, MLPCN, human platelets | human platelet-rich plasma, SFLLRN dense granule ATP release, luminescence | inhibition, %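 (compounds screened at 7.5 µM in platelet-rich plasma)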 | actives 0.22% (n = 300,000) | AID 1663, 2009;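 active = mean replicate score, as percent of positive control, at or above 50; inconclusive = mean below 50 but at least one replicate at or above 50; inactive = mean and every replicate below 50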
HIF act: HIF pathway transcriptional activators, primary screen, cell-based, U2OS HRE-luciferase, luminescence | U2OS HRE-luciferase reporter; normalized: DMSO 0%, desferrioxamine 100% | activation, % at 7.5 µM (by protocol) | actives 0.32% (n = 300,000);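 active = mean activation of at least 10% of the iron chelator positive control signal, with at least half of replicates also reaching 10%; inconclusive = mean and replicate majority disagree about reaching 10%; inactive = mean and most replicates under 10%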
PolyA inh: polyadenylation inhibitors in yeast reporter cells, primary screen, luminescence, S. cerevisiae. S. cerevisiae SKY197-pL101 polyadenylation reporter, beta-gal luminescence; efflux-impaired pdr1/pdr3 knockout yeast; score 100 = 6 SD above DMSO. activity score, % at 12 µM. actives 0.02% (n = 300,000). AID 1875, 2009;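 active = lowest replicate activity score at least 50, where 100 means six control SD above control mean; inconclusive = lowest score under 50 but half or more replicates reach 50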;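 also: yeast exposed to compound for 9 h at 30 °C; higher score means more reporter readthrough which indicates perturbed polyadenylation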
AHR activator: AHR activators, primary screen, cell-based, luminescence, luciferase reporter, human. actives 2.5% (n = 320,000). AHR-responsive luciferase reporter cells. activation, % at 5 µM; in the data active = activation above about 47%;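 also: 0% = vehicle wells and 100% = reference agonist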
AHR act confirm: AHR activators, confirmation, cell-based, luminescence, luciferase reporter, human. shares compounds with AHR activator. human cells, AHR-responsive luciferase reporter. activation, % at 9 µM. actives 87% (n = 2,300). AID 2845, 2010; in the data active = activation above about 49%;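 also: HepG2 hepatoma cells carrying a DRE-driven firefly luciferase reporter; 0% = vehicle wells and 100% = reference agonist wells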
PXR act counter: human PXR activators, counter-screen for AHR activator project, cell-based, luciferase luminescence; actives 88% (n = 2,300); cell-based PXR reporter; activation, % at 11.6 µM; shares compounds with AHR activator; in the data active = activation above about 11%;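 also: human hepatoma DPX-2 cells expressing full-length human PXR; 0% = DMSO and 100% = reference agonist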
Target sequence (O75469 whole entry, looked up): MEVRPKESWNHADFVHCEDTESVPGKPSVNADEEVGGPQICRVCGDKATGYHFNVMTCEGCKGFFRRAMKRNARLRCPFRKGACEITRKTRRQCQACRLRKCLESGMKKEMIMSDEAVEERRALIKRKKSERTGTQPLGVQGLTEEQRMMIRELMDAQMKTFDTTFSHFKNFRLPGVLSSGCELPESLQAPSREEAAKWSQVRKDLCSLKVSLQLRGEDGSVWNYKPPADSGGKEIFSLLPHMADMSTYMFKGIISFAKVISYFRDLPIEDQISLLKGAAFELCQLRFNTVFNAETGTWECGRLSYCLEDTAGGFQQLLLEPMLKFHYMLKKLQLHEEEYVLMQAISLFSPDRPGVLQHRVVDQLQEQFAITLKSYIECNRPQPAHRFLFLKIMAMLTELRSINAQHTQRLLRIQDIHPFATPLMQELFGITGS
The depositor's hits bear a star; ? = inconclusive; . = no result given. Rows were chosen to be rich in hits. Some 2.8% of all compounds tested hit in one or more screens of this group.

SMILES	p-CIP stab down	Platelet DG rel	HIF act	PolyA inh	AHR activator	AHR act confirm	PXR act counter
CCN(CC)CCn1c(NC(=O)c2ccccc2O)nc2ccccc21	10	-11	2	-3	22	.	.
COc1cc2c(cc1NC(=O)CSc1ccccn1)oc1ccccc12	7	1	5	-4	105*	91*	16*
CCOC(=O)/C(C#N)=C/c1c(N2CCN(Cc3ccc4c(c3)OCO4)CC2)nc2c(C)cccn2c1=O	1	9	0	6	-2	.	.
Cc1cc2nc(C)n3c4ccccc4nc3n2n1	-2	-1	0	-15	85*	127*	13*
Cc1cc(=O)[nH]c(/N=C(\N)Nc2ccc3c(c2)OCCO3)n1	1	-1	0	-1	8	.	.
C=C1C(=O)O[C@@H]2C[C@@H](C)[C@@H]3C=CC(=O)[C@@]3(C)[C@@H](OC(C)=O)[C@H]12	-46	2	-2	6	81*	-14	283*
CCOC(=O)c1[nH]c2ccccc2c1NC(=S)Nc1cccc(C)c1	3	-12	1	?	72*	.	.
Cn1cc(/C=C2\SC(=S)N(N3CCOCC3)C2=O)c2ccccc21	1	-52	0	3	107*	6	6
COc1ccc(/C=N/NC(=O)c2cccc([N+](=O)[O-])c2)c2ccccc12	13	-6	1	-5	13	.	.
COc1ccc(C(=O)NN)cc1COc1ccc(Br)cc1	-4	9	-1	-15	102*	90*	17*
OC1CCN(c2c3c(nc4cc(-c5cccc(F)c5)nn24)CCCC3)CC1	-2	3	1	-15	2	.	.
CCOc1ccc(N=C2SC(C(=O)Nc3ccccc3C#N)C(N)=C2C(=O)Nc2ccc(Cl)cc2)cc1 (stereo unspecified)	2	4	0	27	86*	71*	5
Brc1ccc2ncnc(Nc3ccc(N4CCOCC4)cc3)c2c1	-1	-11	.	-35	92*	63*	.
O=C(Nc1ccccc1C(=O)Nc1ccc(Cl)cc1)c1cccnc1	-12	3	0	5	86*	56*	31*
Cc1noc(C)c1NC(=O)N(C)C[C@H]1Oc2c(NS(=O)(=O)c3cn(C)cn3)cccc2C(=O)N([C@H](C)CO)C[C@@H]1C	.	.	.	.	1	.	.
Cc1ccc(NC(=O)c2ccccc2NC(=O)c2cccnc2)cc1	-14	1	-11	18	-1	.	.
COc1ccccc1NC(NC(=O)c1cccnc1)C(Cl)(Cl)Cl (stereo unspecified)	-2	8	-1	-11	4	.	.
O=C(Nc1ccc2c(c1)OCO2)c1ccncc1	-3	-2	1	-1	103*	74*	.
Cc1ccc2c(c1)C(c1ccncc1)=NNC(c1ccc(C(C)C)cc1)=N2	3	.	.	.	.	.	.
O=C(CCN1C(=O)/C(=C/c2ccccc2)SC1=S)NNC(=O)c1ccncc1	4	5	-1	-21	120*	15	5
NC(=O)N/N=C/c1ccc(-c2ccc([N+](=O)[O-])cc2)o1	-3	12	1	-17	21	.	.
O=C(NCCCc1ccccc1)Nc1cccc(Cl)c1	-12	-5	1	-5	-1	.	.
[O-][n+]1onc2c1CCc1nnc(-c3ccccc3)cc1-2	-2	-8	-1	-8	97*	80*	.
COc1ccc(C(=O)NC(=S)Nc2cc(C)ccn2)cc1[N+](=O)[O-]	-18	7	0	1	82*	109*	13*
CCOc1ccc(NC(=O)CNC(=O)COc2ccccc2)cc1	3	-5	1	13	121*	15	11*
O=c1c(/C=N/O)coc2ccc3ccccc3c12	2	.	.	-15	84*	18	6
COc1ccc(C(=O)Nc2cc(C)on2)cc1[N+](=O)[O-]	10	-2	0	0	0	.	.
O=c1cc(CSc2nnc3ccccn23)c2c(ccc3ccccc32)o1	-1	-3	-1	12	84*	65*	29*
COc1ccc(C2=NS(=O)(=O)N(C)C(C(=O)N3CCCCC3)=C2)cc1OC	-8	1	0	-3	4	.	.
